Out of some 69,000 compounds screened, about 8,600 (12%) showed an effect of 50% or more. The entries come from a sample that favours strong results as a whole.
system: Plasmodium berghei; assay: Screen against P. berghei liver stage (PbLuc), transformed with Luciferase, at 10uM; format: functional, HepG2; conditions: tested at 10 uM

In order of falling INHIBITION:
1. CC1CN(CC2CCCCC2)CCN1c1ccc2nncn2n1 (stereo unspecified)  89.3%
2. Cc1ccoc1C(=O)NC1CCN(Cc2csc3c(F)cccc23)CC1  87.4%
3. CC1CN(CC2CCCC2)CCN1c1ccc2nncn2n1 (stereo unspecified)  82.6%
4. O=C(C1CC1)N1CCC2(CC1)CNCc1ccccc12  74.8%
5. CCc1nc(C2CCCN2Cc2noc(Cc3ccccc3)n2)no1 (stereo unspecified)  72.8%
6. CCc1nc(C2CCCN2Cc2nc(C(C)(C)C)no2)no1 (stereo unspecified)  71.2%
7. COc1cc(C(=O)NCC2(N(C)C)CCN(C)CC2)c2ccccc2n1  68.4%
8. Cc1cc(CN2CCCC2c2noc(C3CC3)n2)c2ccccc2n1 (stereo unspecified)  64.5%
9. CNC(=O)C1CCN(C(=O)CCn2cccn2)CC1  62.8%
10. O=C(C1CCCCC1)N1CCC2(CC1)CNCc1ccccc12  61.5%
11. CC(Cc1ccccc1F)NC(=O)CCC1=NC(=C2N=CN=N2)NO1 (stereo unspecified)  60.4%
12. Cc1ccoc1C(=O)NC1CCN(Cc2cccc3ccccc23)CC1  56.4%
13. O=C1NCCN(C(=O)c2cn3ccsc3n2)C1Cc1ccccc1 (stereo unspecified)  54.5%
14. Cc1nnc(CN2CCCC2c2ccsc2)o1 (stereo unspecified)  53.9%
15. COc1cc(C(=O)NCCS(=O)(=O)N(C)C)c2ccccc2n1  52.9%
16. Cc1cc(NC(=O)N(CCC#N)CCCN(C)C)ccc1F  52.6%
17. Cc1cc(C)cc(NC(=O)N(CCC#N)CCCN(C)C)c1  52.6%
18. Cc1ccoc1C(=O)NC1CCN(Cc2cccc3c2OCCO3)CC1  52.1%
19. CC1CN(CC(=O)NC2CCCC2)CCN1c1ccc2nncn2n1 (stereo unspecified)  50.4%
20. CC(C)Cc1nnc2sc(-c3cc(C(C)C)n[nH]3)nn12  46.6%
21. O=C(NCc1csc2ccc(Cl)cc12)c1cc2n(n1)CCNC2  44.4%
22. Cc1ccoc1C(=O)NC1CCN(Cc2ccccc2F)CC1  44.1%
23. O=C1NCCN(C(=O)c2cn3ccsc3n2)C1c1cccc(F)c1 (stereo unspecified)  43.6%
24. Cc1cccnc1CN1CCN(C(=O)[C@@]23CNC[C@@H]2CN(C)C3)CC1  41.5%
25. COc1ccc2cnn(CC(=O)NC3CCCC3)c(=O)c2c1OC  40.5%
26. Cc1nnc(CN2CCCC2c2ccc(C(C)(C)C)cc2)o1 (stereo unspecified)  38.8%
27. CC(C)CC(N)C1=NC(=C2N=CN=N2)NO1 (stereo unspecified)  37.7%
28. c1cnc(N2CCC(c3nccn3CC3CC3)CC2)nc1  36.5%
29. Cc1ccc(S(=O)(=O)N2CC[C@@H]3C[C@H](NC(=O)c4[nH]ncc4Br)[C@@H]32)cc1  35.9%
30. CN(C)CCCN(CCC#N)C(=O)Nc1ccc2[nH]ccc2c1  35.9%
31. O=C(N[C@@H]1CN(c2ncccn2)C[C@@H]2CCCO[C@@H]21)c1ccncc1  35.8%
32. CC(C)c1nccn1C1CCCN(C(=O)c2cc(C(N)=O)cs2)C1 (stereo unspecified)  35.3%
33. Cc1ccc(C(=O)NC2CCN(Cc3cccc4c3OCCO4)CC2)s1  33.8%
34. Cn1nccc1-c1ccc2nc(C3CCN(CCO)CC3)nn2c1  33.4%
35. CCCn1cc2c(C(F)F)cc(SCC(=O)O)nc2n1  32.3%
36. CC(C)c1ncncc1C(=O)N1CCN(Cc2cccnc2)CC1  31.9%
37. CCS(=O)(=O)c1ccccc1N1CCC(N)CC1  31.8%
38. CCc1nc(C2CCCN2Cc2nc(Cc3ccccc3)no2)no1 (stereo unspecified)  31.3%
39. CNC(=O)c1ccc(C(=O)N2CCCC2c2c(C)nn(C)c2C)cn1 (stereo unspecified)  31.2%
40. Cc1cccc(CN2CCc3onc(CO)c3C2)n1  28.5%
41. COc1cc(C(=O)NC(C)(C)CN2CCN(C)CC2)c2ccccc2n1  28.05%
42. COC(C)c1cccc(NC(=O)N(CCC#N)Cc2ccccn2)c1 (stereo unspecified)  27.8%
43. CN(C)Cc1cc(=O)n2c(n1)CN(C(=O)Cc1cccs1)CCC2  27.6%
44. O=C([C@@H]1CSCN1)N1CCC2(CC1)CNCc1ccccc12  27.5%
45. CC(C)Oc1ccc(C(=O)N2CC[C@H](O)[C@@H](n3ccnc3)CC2)cc1  26.3%
46. CCCNC(=O)c1cc(OC)c(OC)cc1N(C)S(C)(=O)=O  24.9%
47. CC1CCCCN1C(=O)CN1CCN(c2ccc3nncn3n2)CC1 (stereo unspecified)  24%
48. COc1ccc([C@@H]2CN(Cc3cccnc3N)C[C@H]2NC(C)=O)cc1  23.9%
49. CN1CCC(Cc2cccc(-c3cc(F)ccc3C(=O)O)n2)CC1  23.4%
50. Cc1cc(C(=O)N2CCC3(C2)CN(c2cccnc2)C(=O)CN3C)[nH]n1 (stereo unspecified)  22.4%
51. Cc1ccoc1C(=O)NC1CCN(CC(=O)N(C)c2ccccc2)CC1  22.3%
52. Cc1nnc(CN2CCCC2c2ccc(Cl)c(Cl)c2)o1 (stereo unspecified)  21.5%
53. Cc1nc(N2CCOCC2)ncc1-c1cc(O)nc(N2CCCCC2)n1  20.9%
54. Cc1cn2c(n1)CCC(NC(=O)c1csc(C(C)C)n1)C2 (stereo unspecified)  19.5%
55. c1ccc(Cn2ccnc2CN2CCCC2c2noc(C3CC3)n2)cc1 (stereo unspecified)  18.6%
56. O=C1C[C@@H]2CC[C@H](CN1)N2C(=O)CCc1ccc2c(c1)OCO2  17.6%
57. O=C([C@H]1CCCO1)N1CCC2(CC1)CNCc1ccccc12  17.2%
58. CCN(CC)CC1CCN(C(=O)CCn2cccn2)CC1  17.15%
59. CCn1cc(-c2cncn2CCc2ccc3c(c2)OCCO3)cn1  16.5%
60. O=C(C1CCOC1)N1CCC2(CC1)CN(Cc1nccs1)CCO2 (stereo unspecified)  15.9%
61. CC1CN(CCc2ccccn2)CCN1c1ccc2nncn2n1 (stereo unspecified)  15.6%
62. CCC(=O)N1CCN(C(=O)c2cn3ccsc3n2)[C@H]2CS(=O)(=O)C[C@H]21  14.9%
63. Cc1cccc(C2(CNC(=O)c3ccnc(N(C)C)c3)CCOCC2)c1  13.5%
64. CC(=O)N1CCC2(CC1)CN(C(C)C)c1ccc(F)cc12  12.2%
65. CN1CCC(NC(=O)c2cc(C3CCCCC3)nc3ccccc23)CC1  10.5%
66. Cc1cs/c(=N\C(=O)Cn2nc(N3CCSCC3)ccc2=O)[nH]1  10.1%
67. Cc1nn(C)c(Cl)c1C1CCCN1C(=O)c1csnn1 (stereo unspecified)  10%
68. O=C(C1CC1)N1CCC2(CC1)CNc1ccc(F)cc12  8.85%
69. Cc1nc(-c2ccccc2)sc1CNC1CCc2ncnn2C1 (stereo unspecified)  8.64%
70. Cc1nn(CC(=O)n2cccn2)c(C)c1I  8.53%
71. CC(C)C(N)C1=NC(=C2N=CN=N2)NO1 (stereo unspecified)  8.11%
72. CC1CN(CC(=O)N2CCCC2)CCN1c1ccc2nncn2n1 (stereo unspecified)  7.67%
73. Cn1ccnc1CN1CCCC1c1noc(C2CC2)n1 (stereo unspecified)  7.64%
74. Cc1nc(CN2CCN(c3ccc4nncn4n3)C(C)C2)oc1C (stereo unspecified)  7.27%
75. CCn1nc(CC(C)C)cc1C(=O)NCCS(=O)(=O)N(C)C  7.25%
76. CC(C)C(=O)NC1CCN(Cc2cccc3c2OCCO3)CC1  6.81%
77. CCCN1CCN(C(=O)CCn2nc(C(F)(F)F)c(Br)c2C)CC1  6.67%
78. CN(C)c1ncc(-c2ccc(C(N)=O)cc2)c(C2CCNC2)n1 (stereo unspecified)  6.33%
79. CCc1nc(C2CCCN2Cc2nnc(Cc3ccccc3)o2)no1 (stereo unspecified)  5.97%
80. CCCc1nc(CN2CCOC(Cn3cncn3)C2)cs1 (stereo unspecified)  5.9%
81. COc1ccc(C)cc1NC(=O)C1CSc2ncc(C)c(=O)n2C1 (stereo unspecified)  5.36%
82. Cc1ccc(S(=O)(=O)NC(=O)CCc2cscn2)cc1Cl  3.46%
83. O=C(C1CCOC1)N1CCC2(CC1)Cc1ccccc1CNC2=O (stereo unspecified)  2.26%
84. CC(C)(CN1C[C@H](Nc2ncccn2)[C@@H](C2CC2)C1)N1CCOCC1  2.15%
85. CSc1cccc(NC(=O)Nc2c(O)oc3ccccc3c2=O)c1  1.86%
86. O=C(CN1CCN(c2ccc3nncn3n2)CC1)NC1CCCC1  -0.219%
87. CCc1nc(C2CCCN2Cc2nnc(CC)o2)no1 (stereo unspecified)  -0.219%
88. COc1ccc(Cl)cc1C(=O)N1C[C@H](C(C)C)[C@@H](N)C1  -0.55%
89. COCc1ccccc1CNC(=O)CNc1ccccc1C(C)=O  -1.79%
90. CCOc1ccc(NC(=O)N(CCC#N)Cc2ccccn2)cc1F  -1.95%
91. CC(C)(C)c1ccc(CN2C[C@H]3CC(O)C[C@H]3C2)c(OCC(N)=O)c1 (stereo partly specified)  -2.85%
92. O=C(CN1CCN(c2ccc3nncn3n2)CC1)NC1CCCCC1  -4.16%
93. CCc1c(C)nc2n(c1=O)CC(C(=O)Nc1sccc1C(=O)OC)CS2 (stereo unspecified)  -7.25%
94. CCOc1ccccc1-n1c(C2CC2)n[nH]c1=O  -8.25%
95. Cc1ccoc1C(=O)NC1CCN(Cc2ccccc2C#N)CC1  -9.37%
96. COC1CCN(C(=O)CCn2cccn2)CC1  -9.85%
97. c1ccc(CN2CCCC2)c(CNc2cncc3nnnn23)c1  -14.3%
98. COc1cc(N2CC[C@@H]3O[C@H](C(=O)N(C)C)C[C@@H]32)ncn1  -20.1%
99. CC(C)(CN1CCC2(CCNCC2)CC1)N1CCOCC1  -22.1%
100. Cc1cc(CN(C)C(=O)NC2CCN(Cc3ccccn3)CC2)no1  -26.6%
101. N#CCCN(Cc1ccccn1)C(=O)Nc1cccc(F)c1  -27.6%
102. CCn1nc2c(cc1=O)CN(Cc1nc(C)c(C)o1)CC2  -29.7%
103. Cc1ccoc1C(=O)NC1CCN(C(=O)Nc2ccccn2)CC1  -31.8%
104. CCc1nc(C2CCCN2Cc2nc(C3CC3)no2)no1 (stereo unspecified)  -34.9%
105. COCCOCC1(CNCc2ccc(F)cc2)C[C@@H](O)[C@@H](O)C1 (stereo partly specified)  -43%
106. CC(CNC(=O)c1cc(C2CC2)on1)N1CCc2ccccc21 (stereo unspecified)  -51.5%
